Here are results for three compounds from PubChem BioAssay (EPA / NIEHS).

Common to all, as to conditions: mRNA level, 48 h; actives raise or lower the signal
Read-out in test [1]: CFLAR gene, CFLAR (gene 8837)
Put plainly: LTEA_HepaRG_CFLAR: Life Technologies and Expression Analysis (LTEA) Assay for CFLAR gene using HepaRG (AID 2283455). In short, it runs like this:
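Differentiated HepaRG cells in serum-free induction medium were exposed 48 h in duplicate to eight half-log concentrations up to 100 uM in 0.5% DMSO; mRNA measured by TaqMan qRT-PCR, normalized to ACTB, GAPDH, POLR2A; bidirectional fitting versus DMSO.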

Read-out in test [2]: Forkhead box O1 (FOXO1), FOXO1 (gene 2308)
Put plainly: LTEA_HepaRG_FOXO1: Life Technologies and Expression Analysis (LTEA) Assay for Forkhead box O1 (FOXO1) using HepaRG (AID 2283456). Summed up:
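Differentiated HepaRG cells, in serum-free induction medium with 0.5% DMSO, exposed 48 h in duplicate to 8-point half-log series from 100 uM. FOXO1 mRNA measured by TaqMan qRT-PCR, normalized to ACTB, GAPDH, POLR2A; bidirectional fit versus DMSO.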

Read-out in test [3]: growth arrest and DNA damage 45 (GADD45A), GADD45A (gene 1647)
The test is described as follows: LTEA_HepaRG_GADD45A: Life Technologies and Expression Analysis (LTEA) Assay for growth arrest and DNA damage 45 (GADD45A) using HepaRG (AID 2283458). Summed up:
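Differentiated HepaRG cells exposed 48 h in serum-free induction medium to 8 concentrations, top 100 uM in half-log steps, 0.5% DMSO. GADD45A mRNA quantified by qRT-PCR, normalized to ACTB, GAPDH and POLR2A; bidirectional fit versus DMSO.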

Read-out in test [4]: Forkhead box O3 (FOXO3), FOXO3 (gene 2309)
The test is described as follows: LTEA_HepaRG_FOXO3: Life Technologies and Expression Analysis (LTEA) Assay for Forkhead box O3 (FOXO3) using HepaRG (AID 2283459). Summed up: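 Differentiated human HepaRG cells, 48 h post-plating, exposed in duplicate for 48 h in serum-free induction medium; 8-point half-log series from 100 uM in 0.5% DMSO. FOXO3 mRNA by TaqMan qRT-PCR, normalized to ACTB/GAPDH/POLR2A; bidirectional fit versus DMSO.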

Read-out in test [5]: ABC Transporter (ABCB1), ABCB1 (gene 5243)
Put plainly: LTEA_HepaRG_ABCB1: Life Technologies and Expression Analysis (LTEA) Assay for ABC Transporter (ABCB1) using HepaRG (AID 2283460). Summed up:
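HepaRG cells exposed in duplicate for 48 h in serum-free induction medium to eight half-log concentrations up to 100 uM in 0.5% DMSO. ABCB1 mRNA quantified by qRT-PCR, normalised to ACTB, GAPDH and POLR2A; fitted bidirectionally versus DMSO.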

Read-out in test [6]: growth arrest and DNA damage 45 (GADD45B), GADD45B (gene 4616)
Put plainly: LTEA_HepaRG_GADD45B: Life Technologies and Expression Analysis (LTEA) Assay for growth arrest and DNA damage 45 (GADD45B) using HepaRG (AID 2283461). Summed up: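 Transcript level quantified by Fluidigm TaqMan qRT-PCR with three housekeeping genes for normalization, analyzed for up- or down-regulation against 0.5% DMSO. HepaRG cultures dosed 48 h at eight half-log concentrations up to 100 uM, duplicates.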

Read-out in test [7]: ABC Transporter (ABCC3), ABCC3 (gene 8714)
The test is described as follows: LTEA_HepaRG_ABCC3: Life Technologies and Expression Analysis (LTEA) Assay for ABC Transporter (ABCC3) using HepaRG (AID 2283462). Summed up: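 Transcript level by TaqMan qRT-PCR, normalised to three housekeeping genes, fitted in both directions relative to vehicle. Chemicals tested in duplicate at eight half-log concentrations up to 100 uM for 48 h on HepaRG cells (0.5% DMSO).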

Read-out in test [8]: ABC Transporter (ABCB11), ABCB11 (gene 8647)
The test is described as follows: LTEA_HepaRG_ABCB11: Life Technologies and Expression Analysis (LTEA) Assay for ABC Transporter (ABCB11) using HepaRG (AID 2283463). In short, it runs like this: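 Differentiated human HepaRG cells in serum-free induction medium, dosed in duplicate for 48 h. Eight-point half-log series from 100 uM in 0.5% DMSO; ABCB11 mRNA by qRT-PCR, normalized to ACTB, GAPDH, POLR2A, fitted bidirectionally versus DMSO.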

Read-out in test [9]: ABC Transporter (ABCC2), ABCC2 (gene 1244)
The test is described as follows: LTEA_HepaRG_ABCC2: Life Technologies and Expression Analysis (LTEA) Assay for ABC Transporter (ABCC2) using HepaRG (AID 2283464). Summed up:
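Endpoint is ABCC2 transcript level from qRT-PCR, normalized to three housekeeping genes and fitted bidirectionally relative to DMSO. Human HepaRG cells received test chemical for 48 h at up to 100 uM (8 points, half-log steps, 0.5% DMSO), duplicate wells.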

Read-out in test [10]: Broad substrate specificity ATP-binding cassette transporter ABCG2 (Homo sapiens) (UniProt Q9UNQ0)
Put plainly: LTEA_HepaRG_ABCG2: Life Technologies and Expression Analysis (LTEA) Assay for ABC Transporter (ABCG2) using HepaRG (AID 2283465). Summed up:
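Differentiated HepaRG cells were exposed for 48 h in serum-free induction medium to 8 half-log concentrations, top 100 uM, in 0.5% DMSO. ABCG2 mRNA was measured by qRT-PCR, normalized to ACTB, GAPDH and POLR2A, with bidirectional fitting versus DMSO.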

Read-out in test [11]: ATP-citrate lyase (ACLY), ACLY (gene 47)
Put plainly: LTEA_HepaRG_ACLY: Life Technologies and Expression Analysis (LTEA) Assay for ATP-citrate lyase (ACLY) using HepaRG (AID 2283466). Summed up:
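Differentiated HepaRG cells exposed 48 h in serum-free induction medium to eight half-log concentrations up to 100 uM in 0.5% DMSO, duplicates. Transcript measured by Fluidigm TaqMan qRT-PCR, normalized to ACTB, GAPDH, POLR2A; bidirectional fit versus DMSO.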

Read-out in test [12]: Peroxisomal acyl-coenzyme A oxidase 1 (ACOX1) gene, ACOX1 (gene 51)
The test is described as follows: LTEA_HepaRG_ACOX1: Life Technologies and Expression Analysis (LTEA) Assay for Peroxisomal acyl-coenzyme A oxidase 1 (ACOX1) gene using HepaRG (AID 2283467). In short, it runs like this: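 HepaRG cells, plated 48 h then switched to serum-free induction medium, were exposed in duplicate for 48 h to 8-point half-log concentrations up to 100 uM in 0.5% DMSO. ACOX1 mRNA was measured by qRT-PCR, normalized to ACTB/GAPDH/POLR2A, and fitted bidirectionally versus DMSO.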

Read-out in test [13]: Alkaline Phosphatase, Placental (ALPP) gene, ALPP (gene 250)
Put plainly: LTEA_HepaRG_ALPP: Life Technologies and Expression Analysis (LTEA) Assay for Alkaline Phosphatase, Placental (ALPP) gene using HepaRG (AID 2283468). In short, it runs like this: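 ALPP transcript level, measured by qRT-PCR and normalized to three housekeeping genes (ACTB, GAPDH, POLR2A), after 48 h dosing of differentiated HepaRG in serum-free induction medium. Top concentration 100 uM with half-log dilutions (8 points, 0.5% DMSO, duplicates); bidirectional fitting relative to DMSO.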

Read-out in test [14]: Bcl-2 (BAD) gene, BAD (gene 572)
Put plainly: LTEA_HepaRG_BAD: Life Technologies and Expression Analysis (LTEA) Assay for Bcl-2 (BAD) gene using HepaRG (AID 2283469). In short, it runs like this: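 Differentiated HepaRG cells were exposed in duplicate in 0.5% DMSO for 48 h to eight-point half-log concentrations up to 100 uM. BAD mRNA was measured by Fluidigm TaqMan qRT-PCR, normalized to ACTB, GAPDH and POLR2A, and fitted bidirectionally against DMSO.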

Read-out in test [15]: Bcl-2 (BAX) gene, BAX (gene 581)
The test is described as follows: LTEA_HepaRG_BAX: Life Technologies and Expression Analysis (LTEA) Assay for Bcl-2 (BAX) gene using HepaRG (AID 2283470). In short, it runs like this:
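Differentiated HepaRG cells exposed 48 h in serum-free induction medium, eight half-log concentrations from 100 uM, in duplicate, 0.5% DMSO vehicle. BAX mRNA by TaqMan qRT-PCR, normalised to ACTB, GAPDH and POLR2A.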

Read-out in test [16]: adenosine kinase (ADK) gene, ADK (gene 132)
The test is described as follows: LTEA_HepaRG_ADK: Life Technologies and Expression Analysis (LTEA) Assay for adenosine kinase (ADK) gene using HepaRG (AID 2283471). Summed up:
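ADK expression quantified by qRT-PCR, normalised to three housekeeping genes, after 48 h exposure of HepaRG cells to eight concentrations (top 100 uM, half-log steps, duplicate, 0.5% DMSO). Up- or down-regulation fitted relative to vehicle.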

Read-out in test [17]: Alpha-fetoprotein (AFP) gene, AFP (gene 174)
The test is described as follows: LTEA_HepaRG_AFP: Life Technologies and Expression Analysis (LTEA) Assay for Alpha-fetoprotein (AFP) gene using HepaRG (AID 2283472). In short, it runs like this:
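Differentiated human HepaRG cells exposed 48 h in serum-free induction medium, 8-point half-log series from 100 uM in 0.5% DMSO, duplicate. AFP mRNA by qRT-PCR, normalized to ACTB, GAPDH, POLR2A; bidirectional fit vs DMSO.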

Read-out in test [18]: BCL2L11 (gene 10018)
Put plainly: LTEA_HepaRG_BCL2L11: Life Technologies and Expression Analysis (LTEA) Assay for Bcl-2 (BCL2L11) gene using HepaRG (AID 2283473). Summed up: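 BCL2L11 transcript levels are measured by Fluidigm qRT-PCR, normalized to three housekeeping genes. HepaRG cultures were plated 48 h, then treated 48 h with test chemical (top 100 uM, half-log, 0.5% DMSO vehicle); curves were fitted bidirectionally against DMSO.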

Read-out in test [19]: Apolipoprotein A-V (APOA5) gene, APOA5 (gene 116519)
Put plainly: LTEA_HepaRG_APOA5: Life Technologies and Expression Analysis (LTEA) Assay for Apolipoprotein A-V (APOA5) gene using HepaRG (AID 2283474). In short, it runs like this: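 APOA5 transcript levels were quantified by qRT-PCR, normalized to three housekeeping genes, after 48 h chemical treatment of HepaRG cells (8 points, 100 uM maximum, half-log steps, 0.5% DMSO). Curves fitted in both directions against vehicle.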

Molecules are shown by their SMILES. Active and inactive are the calls of the source. Rule for the calls: active = hit-call score of the fitted dose curve at least 0.9, where 1 is the maximum; inactive = score below 0.9.

Chain of Broad substrate specificity ATP-binding cassette transporter ABCG2 (Homo sapiens) (Q9UNQ0 whole entry, looked up): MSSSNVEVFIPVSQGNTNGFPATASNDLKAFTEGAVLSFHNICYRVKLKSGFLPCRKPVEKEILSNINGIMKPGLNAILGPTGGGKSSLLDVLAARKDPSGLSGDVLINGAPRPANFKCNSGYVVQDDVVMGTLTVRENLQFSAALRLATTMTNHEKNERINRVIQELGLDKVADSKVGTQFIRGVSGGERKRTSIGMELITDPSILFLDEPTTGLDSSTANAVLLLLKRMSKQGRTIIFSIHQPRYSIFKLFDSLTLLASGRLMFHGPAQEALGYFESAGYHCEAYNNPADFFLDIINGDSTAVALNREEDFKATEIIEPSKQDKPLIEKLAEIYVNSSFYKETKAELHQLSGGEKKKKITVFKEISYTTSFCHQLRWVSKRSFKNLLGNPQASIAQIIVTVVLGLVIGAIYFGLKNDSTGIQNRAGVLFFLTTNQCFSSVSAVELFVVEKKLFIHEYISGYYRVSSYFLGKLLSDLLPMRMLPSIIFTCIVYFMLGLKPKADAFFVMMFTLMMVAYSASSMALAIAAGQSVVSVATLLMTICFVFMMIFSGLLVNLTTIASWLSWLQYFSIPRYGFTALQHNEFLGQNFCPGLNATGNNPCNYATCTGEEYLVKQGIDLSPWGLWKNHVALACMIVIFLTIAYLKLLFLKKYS

`COCC(C)OCC(C)OCC(C)O` (configuration not stated): the call in test [1], in [2], in [3], in test [4], in test [5] and in [6] was inactive. Further, the outcome in [7], in [8], in [9], in test [10], in [11] and in test [12] was inactive. For the same compound, the compound was classed as inactive in [13], in [14], in test [15], in test [16], in [17] and in [18]. The compound was called inactive in test [19].

For the compound `Cc1cc(F)ccc1-c1cc(N2CC[C@@H](O)[C@H]2CO)ncc1N(C)C(=O)C(C)(C)c1cc(C(F)(F)F)cc(C(F)(F)F)c1`, the AC50 (in general, the concentration giving half of the maximal activity seen) is 75.7 µM (active) in [1]; 10.3 µM (active) in [5]; 76 µM (active) in test [6]; 21.8 µM (active) in test [8]; 70.7 µM (active) in test [9]; 16.7 µM (active) in test [10]. Besides, the AC50 in test [12] was 8.09 µM (active); in test [13], 16.5 µM (active); in test [14], 72.1 µM (active); in [15] it was 74.8 µM (active); in [17] it was 18 µM (active); in [18] it was 52.7 µM (active). Besides, the half-maximal activity concentration (AC50) in test [19] was 12.9 µM (active). Besides, the compound was classed as inactive in test [2], in test [3], in [4], in test [7], in test [11] and in test [16].

Turning to `CC(C)(C)c1cc(/C=C2\SC(N)=NC2=O)cc(C(C)(C)C)c1O`, the AC50 in test [1] was 27.5 µM (active); in test [6], 35.5 µM (active); in test [7], 50 µM (active); in test [8], 24.6 µM (active); in test [9], 27.6 µM (active); in test [11] it was 82 µM (active). For the same compound, the AC50 is 26.1 µM (active) in [12], 23.5 µM (active) in test [16] and 96.8 µM (active) in [18]. The call in test [2], in [3], in test [4], in [5], in test [10] and in [13] was inactive. Besides, the call in test [14], in test [15], in [17] and in test [19] was inactive.
